Results as given in PubChem BioAssay AID1159580 (chemical genetic matrix, 2015).
“And” between values parts separate entries of the source, which are not always exact repeats. Equal values may be shown once. The whole screen tested about 5,500 compounds, of which about 2,000 (36%) were called active. About 18% were inconclusive and are not listed. No stated cut-off is given here; in the data, active means normalized growth mostly below about 0.91 (no sharp cut-off); inconclusive means no clear call, values can overlap the other calls; inactive means mostly above about 0.92. The list shows a part of the results.

Assay: chemical genetic growth profiling, strain panel (AID 1159580);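 further: tested at 20 µM; growth read once vehicle control cultures reached saturation at 30 °C; 1 = growth at the plate median or of vehicle wells; lower values mean less growth of the strain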
Conditions: S. cerevisiae deletion strains, growth OD

Measured: normalized growth

C[C@H]1C(=O)O[C@@H]2CCN3CC=C(COC(=O)[C@](C)(O)[C@]1(C)O)[C@H]23
inactive: locus YAL021C, strain ccr4, active compounds read low 1 | locus YAL026C, strain drs2, active compounds read low 0.991 | locus YAL030W, strain snc1, active compounds read low 0.989 | locus YBL061C, strain skt5, active compounds read low 0.995 | locus YBR009C, strain hhf1, active compounds read low 0.993 | locus YBR021W, strain FUR4, active compounds read low 0.978 | locus YBR023C, strain chs3, active compounds read low 0.995 | locus YBR171W, strain sec66, active compounds read low 0.987 | locus YBR229C, strain ROT2, active compounds read low 0.989 | locus YBR231C, strain swc5, active compounds read low 0.984 | locus YBR279W, strain paf1, active compounds read low 0.99 | locus YCL011C, strain gbp2, active compounds read low 0.997 | locus YCL016C, strain dcc1, active compounds read low 0.999 | locus YCL029C, strain bik1, active compounds read low 0.99 | locus YCL069W, strain vba3, active compounds read low 0.995 | locus YCR088W, strain abp1, active compounds read low 0.992 | locus YDL005C, strain med2, active compounds read low 0.992 | locus YDL035C, strain GPR1, active compounds read low 0.999 | locus YDL040C, strain nat1, active compounds read low 0.991 | locus YDL074C, strain BRE1, active compounds read low 1.02 | locus YDL101C, strain DUN1, active compounds read low 0.99 | locus YDL134C, strain PPH21, active compounds read low 0.968 | locus YDL185W, strain tfp1, active compounds read low 0.984 | locus YDL192W, strain arf1, active compounds read low 0.981 | locus YDR001C, strain nth1, active compounds read low 0.99 | locus YDR069C, strain doa4, active compounds read low 0.99 | locus YDR101C, strain arx1, active compounds read low 0.994 | locus YDR137W, strain rgp1, active compounds read low 0.972 | locus YDR159W, strain sac3, active compounds read low 0.984 | locus YDR162C, strain NBP2, active compounds read low 0.996 | locus YDR195W, strain ref2 0.945 | locus YDR297W, strain sur2, active compounds read low 0.998 | locus YDR318W, strain mcm21, active compounds read low 0.996 | locus YDR334W, strain swr1, active compounds read low 0.995 | locus YDR335W, strain msn5, active compounds read low 0.989 | locus YDR388W, active compounds read low 0.997 | locus YDR392W, strain spt3, active compounds read low 0.995 | locus YDR502C, strain sam2, active compounds read low 0.99 | locus YEL003W, strain gim4, active compounds read low 0.991 | locus YEL037C, strain rad23, active compounds read low 0.996 | locus YEL061C, strain CIN8 (second series), active compounds read low 0.99 | locus YEL061C, strain CIN8, active compounds read low 0.995 | locus YER015W, strain faa2, active compounds read low 0.998 | locus YER016W, strain bim1, active compounds read low 0.989 | locus YER110C, active compounds read low 0.986 | locus YER111C, strain swi4, active compounds read low 0.969 | locus YER155C, strain BEM2 (second series), active compounds read low 0.937 | locus YER155C, strain BEM2, active compounds read low 0.988 | locus YER167W, strain BCK2, active compounds read low 0.982 | locus YFR010W, strain ubp6, active compounds read low 0.99 | locus YGL078C, strain dbp3, active compounds read low 0.988 | locus YGL086W, strain mad1, active compounds read low 1.01 | locus YGL167C, strain pmr1, active compounds read low 0.994 | locus YGL173C, strain kem1, active compounds read low 0.994 | locus YGL227W, strain vid30, active compounds read low 0.982 | locus YGL240W, strain doc1, active compounds read low 0.987 | locus YGL248W, strain PDE1, active compounds read low 0.997 | locus YGL253W, strain hxk2, active compounds read low 0.994 | locus YGR135W, strain pre9, active compounds read low 0.987 | locus YGR229C, strain SMI1, active compounds read low 1 | locus YGR252W, strain gcn5, active compounds read low 0.98 | locus YHR013C, strain ard1, active compounds read low 1 | locus YHR027C, strain rpn1, active compounds read low 0.991 | locus YHR030C, strain SLT2, active compounds read low 0.986 and 0.998 | locus YHR079C, strain IRE1 (second series), active compounds read low 0.994 | locus YHR079C, strain IRE1, active compounds read low 0.985 | locus YHR094C, strain hxt1, active compounds read low 0.991 | locus YHR129C, strain ARP1, active compounds read low 0.989 | locus YHR142W, strain chs7, active compounds read low 1 | locus YHR200W, strain rpn10, active compounds read low 0.991 | locus YIL066C, strain RNR3, active compounds read low 0.992 | locus YIL073C, strain SPO22, active compounds read low 0.969 | locus YIL125W, strain kgd1, active compounds read low 0.995 | locus YIR030C, strain dcg1, active compounds read low 0.99 | locus YJL092W, strain hpr5, active compounds read low 0.97 | locus YJL095W, strain BCK1 (second series), active compounds read low 0.984 | locus YJL095W, strain BCK1, active compounds read low 1.02 and 1 | locus YJL115W, strain asf1, active compounds read low 0.969 | locus YJL129C, strain trk1, active compounds read low 0.968 | locus YJL134W, strain LCB3, active compounds read low 0.994 | locus YJL154C, strain vps35, active compounds read low 0.991 | locus YJL164C, strain tpk1, active compounds read low 1.01 | locus YJL166W, strain qcr8, active compounds read low 0.987 | locus YJL168C, strain set2, active compounds read low 0.997 | locus YJL187C, strain SWE1 (second series), active compounds read low 0.995 | locus YJL187C, strain SWE1, active compounds read low 0.996 | locus YJR043C, strain POL32, active compounds read low 1.01 | locus YJR066W, strain TOR1, active compounds read low 0.944 | locus YKL009W, strain mrt4, active compounds read low 0.983
